Screens as filed in PubChem BioAssay.
SW480 rereplic: A quantitative high throughput screen for small molecules that induce DNA re-replication in SW480 colon adenocarcinoma cells | SW480 DNA re-replication, Hoechst DNA content imaging, 48 h | Potency, µM (highest dose often 46.1 µM), inactives show top-dose re-replication activation, hits mostly activators | 340,000 compounds, 1.8% hits | AID 624297, 2012; note: potency is the fitted concentration of half-maximal effect; % of control where 0% means no effect; nearly all actives have a fitted effect of over 55% in size
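DNA re-replication was detected as more nuclei of elevated Hoechst intensity after 48 hr exposure to compound (23 nL pinned per well of 250 cells).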
IL1B secr inh: qHTS for Inhibitors of Inflammasome Signaling: IL-1-beta AlphaLISA Primary Screen. THP-1 LPS/ATP IL-1B secretion, AlphaLISA, 16 h; active compounds read low. activity change, % at 57.5 µM. 360,000 compounds, 4.7% hits; in the data active = activity change below about -50%; inconclusive = mostly about -30% to -49%; note: % is set by controls: 0 for no effect and ±100 for the full control effect
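Secreted IL-1B measured by AlphaLISA bead assay after 16 h compound exposure of THP-1 cells; compounds (final up to 57.5 uM) added 1 h before LPS (250 ng/mL) and ATP (1.25 mM) stimulation; lower signal means less secretion.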
MCF10A rerep: A quantitative high throughput screen for small molecules that induce DNA re-replication in MCF 10a normal breast cells; MCF 10A DNA re-replication, Hoechst nuclear intensity, 48 h; Potency, µM (series often up to 46.1 µM), without a hit: at the highest dose activity, positive = re-replication, hits mostly activators; 350,000 compounds, 2.9% hits; AID 624296, 2012; note: potency is the fitted concentration of half-maximal effect; % of control where 0% means no effect; nearly all actives have a fitted effect of over 50% in size
DT40 TDP1 no CPT: qHTS for Inhibitors of human tyrosyl-DNA phosphodiesterase 1 (TDP1): qHTS in cells in absence of CPT; Potency, µM (series often up to 46.2 µM), without a hit: at the top dose activity change, negative = growth inhibition, usual class: inhibitors; AID 686978, 2013; 420,000 compounds, 15% hits; DT40 Tdp1-/- hTDP1 cells, no CPT, ATP luminescence, 48 h; note: potency is the fitted concentration of half-maximal effect; % is set by controls: 0 for no effect and ±100 for the full control effect; nearly all actives have a fitted effect of over 55% in size
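A cellular qHTS used chicken DT40 cells lacking endogenous Tdp1 but carrying stably transfected human TDP1. Compounds were applied without camptothecin, and cell growth kinetics were judged by ATP-dependent luminescence after ≥48 hr.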
DT40 TDP1 CPT: qHTS for Inhibitors of human tyrosyl-DNA phosphodiesterase 1 (TDP1): qHTS in cells in presence of CPT. chicken DT40 Tdp1-/-;hTDP1 cells + 20 nM CPT, ATP luminescence, 48 h. Potency, µM (titrated, usually from 46.2 µM), for inactives: at the top dose activity change, negative = growth inhibition, hits mostly inhibitors. 420,000 compounds, 12% hits. AID 686979, 2013; note: potency is the fitted concentration of half-maximal effect; % is set by controls: 0 for no effect and ±100 for the full control effect; nearly all actives have a fitted effect of over 55% in size
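Chicken DT40 Tdp1-/- cells stably complemented with human TDP1 were seeded at 400 cells/well in medium containing 20 nM camptothecin, exposed to pin-transferred compounds, and grown at 37 °C for at least 48 hr. Viability was read as ATP luminescence.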
BCR signal inh: qHTS Assay to Find Inhibitors of Chronic Active B-Cell Receptor Signaling. ABC-DLBCL IkBa-CBG/CBR reporter, luminescence ratio, 4 h. 340,000 compounds, 0.05% hits. Potency, µM (top dose mostly 46.1 µM), without a hit: at the top dose activity change, negative = inhibition, hits mostly inhibitors; active = well fitted inhibition curve with a large enough effect in the signal ratio, with a control signal flat, not every such curve was filed as active; inconclusive = small, poorly fitted or top-dose-only effect, or effect the other way, or a change in a side signal; the % refers to the signal ratio;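 note: potency is the fitted concentration of half-maximal effect; plate controls were basal doxycycline-induced cells for no effect and cells given 10 µM MG132 for full effect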
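Cell line TMD8 (human ABC DLBCL), stably expressing tet-inducible CBG68-IkBa fusion and CBR; IMDM/0.5% FBS; cpd up to 46 uM; dox induction, 4 h, 37C/5% CO2; dual luminescence; green/red ratio; MG132 control.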
Numbers without * were called inactive; i = inactive; ? = inconclusive; · = no result given; [ ] = another dose, or the depositor's remark. Shown are actives, neighbours in structure and some others; about 19% of the full set was active somewhere. Unless noted, calls come from the whole dose curve; as a rule, active = well fitted curve in the direction sought with a large enough effect; inconclusive = small, poorly fitted or top-dose-only effect, or another doubt; inactive = no such curve, though single readings can be large; an effect the other way counts as inactive or inconclusive.

SMILES	SW480 rereplic	IL1B secr inh	MCF10A rerep	DT40 TDP1 no CPT	DT40 TDP1 CPT	BCR signal inh
Cc1ccc(-n2nc3c(N4CCC(C(=O)NCCc5ccccc5C)CC4)nnc(C)c3c2C)cc1	9%	-11	23µM*	5.8µM*	16µM*	3%
Cc1ccc2sc(N(CCCN(C)C)C(=O)c3ccc(Br)s3)nc2c1C	-63%	-101*	13µM*	?	?	?
Cc1cccc(C(C)C)c1NC(=O)C1CCCN1S(=O)(=O)c1cccc2nsnc12 (centres undefined)	·	·	·	15µM*	23µM*	·
COc1ccc(NC(=O)CN2CCN(S(=O)(=O)c3ccc(Cl)cc3)CC2)cc1Cl	0%	-13	-4%	?	-28%	-1%
O=C1c2[nH]nc(-c3ccc(Br)cc3)c2C(c2cccc(O)c2)N1c1ccc(Cl)cc1 (centres undefined)	·	·	·	23µM*	?	·
CCOc1ccc(NC(=O)C(=O)NCC(c2cccnc2)N2CCc3ccccc32)cc1 (centres undefined)	·	·	·	3.7µM*	4.1µM*	·
CCCCCCCC(=O)Nc1cc(C(=O)NCCC)ccc1N1CCC2(CC1)CC(c1ccccc1)=NO2	-5%	8	1%	12µM*	?	-9%
CCCCN(C)CCCNC(=O)Cn1ncc2c3ccccc3n(Cc3cc(C)ccc3C)c2c1=O	·	·	·	2.9µM*	2.6µM*	·
CCN1CCN(c2ccc(S(=O)(=O)N3CCCCC3)cc2NC(=O)/C=C/c2cccc(OC)c2OC)CC1	?	i	?	16µM*	?	?
COc1ccc(Oc2ccc(-c3ccn[nH]3)cc2)cc1	-3%	-12	0%	-27%	-24%	-16%
COc1ccc(NC(=O)Nc2ccc(F)cc2F)cc1	-5%	-22	2%	5.8µM*	9.2µM*	?
O=C(Cn1ncc2c3ccccc3n(Cc3ccc(Cl)cc3)c2c1=O)NCCC1=CCCCC1	·	·	·	-3%	4%	·
O=C(COC(=O)c1nc(Cl)ccc1Cl)Nc1cccc(S(=O)(=O)N2CCOCC2)c1	9%	2	4%	0%	-14%	·
CC(=O)Oc1ccc(C23c4ccccc4C2(OC(C)=O)c2cc(OC(C)=O)ccc23)cc1 (centres undefined)	18µM*	-93*	5.2µM*	?	23µM*	·
COC(=O)c1ccc(C23CC4(C2)[C@H](CN(Cc2cccnc2)[C@@H]4c2ccccc2)C3c2ccc(C(F)(F)F)cc2)cc1 (some centres undefined)	-7%	39	0%	13µM*	23µM*	3%
O=C(Nc1cccc2ccccc12)N1CCN(Cc2ccccc2)CC1	-5%	12	0%	-12%	-28%	-7%
Cc1csc(NC(=O)c2cc(-c3ccco3)nc3ccccc23)n1	-4%	-8	26%	-23%	?	?
Cc1ccc2nc(NC(=O)CN(C)S(=O)(=O)c3cccc4nsnc34)sc2c1	2.3µM*	2	?	2.9µM*	3.3µM*	?
CC(C)CC(=O)NC(NC(=S)Nc1sc2c(c1C#N)CCCC2)C(Cl)(Cl)Cl (centres undefined)	2%	24	16µM*	?	16µM*	16%
CC(C)CC(=O)/C(=C/c1ccc(N(C)C)cc1)n1cncn1	-1%	3	-1%	1%	-7%	0%
CSc1ccc(Cn2c(C)c(C(=O)NCc3ccc4c(c3)OCO4)sc2=O)cc1	·	?	·	15µM*	?	·
Cc1ccc2c(C(=O)CNc3nccs3)c(C)[nH]c2c1	·	·	·	?	-26%	·
CCC(Sc1nnnn1-c1ccccc1)C(=O)NC(C)c1ccccc1 (centres undefined)	-2%	-5	-5%	?	?	3%
O=C(C[n+]1c(Cl)cc(Cl)c2ccccc21)c1ccccc1	·	·	·	6.3µM*	4.5µM*	·
Cc1cccc(CN2CCN(C(=O)CCl)CC2)c1	?	-106*	?	16µM*	15µM*	?
SMILES	SW480 rereplic	IL1B secr inh	MCF10A rerep	DT40 TDP1 no CPT	DT40 TDP1 CPT	BCR signal inh
COc1ccc(OCCOC(=O)CNC(=O)c2ccc(Cl)cc2Cl)cc1	-1%	8	1%	-4%	-18%	1%
O=c1c2sc3ccccc3c2n(Cc2cccc(Cl)c2)c(=O)n1Cc1ccc(F)cc1	·	·	·	6.5µM*	10µM*	·
O=C(O)CSc1cn(Cc2ccccc2)c2ccccc12	1%	12	-14%	-1%	1%	5%
CC1(C(=O)NS(=O)(=O)c2ccc3c(c2)CCO3)CCN1C(=O)CCC1CCCC1 (centres undefined)	·	29	·	3%	-9%	·
Oc1ccc(/C=N/Nc2ncc(Br)cn2)c(O)c1	?	83	?	7.3µM*	7.3µM*	?
C[C@@H]1CN(Cc2ccc3c(c2)CN(Cc2cccn2-c2ccccn2)CCO3)C[C@H](C)O1	·	·	·	-2%	-5%[9.04 µM]	·
CSc1nsc2nc(=O)c(/C=C3\C(C)=Nc4ccc(C)cc43)c(N)n12	?	35	9.2µM*	?	16µM*	?
CN(C)c1ccc(C=NC2CCc3ccccc32)cc1 (centres undefined)	·	·	·	-20%	-1%	·
O=C(Nc1ccc(S(=O)(=O)N2CCOCC2)cc1)c1ccc(F)cc1	2%	-14	1%	-27%	6%	-6%
CCOC(=O)c1c(NC(=O)/C=C/C(=O)O)sc(C)c1-c1ccc(Cl)cc1	4%	-71*	2.9µM*	13µM*	?	?
COc1ccccc1CN1CCCC2(CCN(C(C)=O)CC2)C1	·	·	·	4%	13%	·
CCSc1nnc(CNC(=O)C23CC4CC(CC(C4)C2)C3)n1Cc1ccccc1	1%	-4	?	?	?	?
O=C(C[n+]1cc(-c2ccc(F)cc2)n2c1CCC2)Nc1nc(-c2ccccc2)cs1	1%	-2	-8%	?	?	3%
CCOC(=O)c1c(C)c(C(=O)Nc2cc(F)ccc2F)c(C)n1C	23µM*	0	10µM*	10µM*	18µM*	0%
O=C1C2CC3CC1CC(O)(C3)C2	·	·	·	7%	-2%	·
CCCC(=O)N1CCCC1(C)C(=O)Nc1cc(OC)c(OC)c(OC)c1 (centres undefined)	·	17	·	3%	1%	·
O=C(NCC1(c2ccccc2)CCCC1)c1ccccc1	-129%	15	22%	12µM*	15µM*	?
Cc1ccc(C)c2nc(Cl)c(C3NC(=O)c4ccccc4N3)cc12 (centres undefined)	3%	21	?	16µM*	?	-2%
